Inconclusive results are not listed. Where a call stands in place of a potency, no number is given. A number with no mark means an inactive call. The source made the active and inactive calls. Calls follow the shape of the dose curve; as a rule, active = well fitted inhibition curve with a large enough effect; inconclusive = small, poorly fitted or top-dose-only effect; inactive = flat fitted curve, though single readings scatter.
What was measured:
Assay in all cases: qHTS profiling for inhibitors of Plasmodium falciparum proliferation (AID 504749); also: nearly all actives have a fitted effect of over 60% in size
Details in all cases: P. falciparum in erythrocytes, SYBR Green DNA, 72 h; series mostly up to 28.7 µM
[1] = test system: AA1029
Summary of the method: (§1)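 In a 72 h erythrocytic culture (37 C, humidified, 5% CO2) at 2.5% hematocrit and 0.3% starting parasitemia, compounds were tested; SYBR Green I in detergent lysis buffer stained parasite DNA overnight.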

[2] = test system: AS120
Summary of the method: as §1

[3] = test system: ATS189
Summary of the method: as §1

[4] = test system: ATS95
Summary of the method: as §1

[5] = test system: C2A
Summary of the method: as §1

[6] = test system: CP185
Summary of the method: as §1

[7] = test system: CP191
Summary of the method: as §1

[8] = test system: CP192
Summary of the method: as §1

[9] = test system: CP194
Summary of the method: as §1

[10] = test system: CP201
Summary of the method: as §1
Potency is read from the fitted curve at half-maximal effect.

SMILES | Potency [1] | Potency [2] | Potency [3] | Potency [4] | Potency [5] | Potency [6] | Potency [7] | Potency [8] | Potency [9] | Potency [10]
O=c1oc2ccccc2c(O)c1Cc1c(O)c2ccccc2oc1=O | inactive | inactive | inactive | inactive | inactive | inactive | inactive | inactive | inactive | inactive
Nc1ccc([As](=O)(O)O)cc1 | inactive | inactive | inactive | inactive | inactive | inactive | inactive | inactive | inactive | inactive
CCOP(=S)(OCC)Oc1ccc2c(C)c(Cl)c(=O)oc2c1 |  |  |  |  | inactive |  |  | inactive |  | 
Cc1nnc2n1-c1ccc(Cl)cc1C(c1ccccc1)=NC2 | inactive | inactive |  |  | inactive | inactive | inactive | inactive | inactive | inactive
O=C1CN=C(c2ccccc2)c2cc([N+](=O)[O-])ccc2N1 | inactive | inactive | inactive | inactive | inactive | inactive | inactive | inactive | inactive | inactive
CCCCCCC(=O)CCCCCC/C=C/C[C@@H](O)[C@H](O)[C@@](N)(CO)C(=O)O | inactive | inactive | inactive | inactive | inactive | inactive | inactive | inactive | inactive | inactive
COc1ccc2c(c1)C13CCCC[C@@H]1C(C2)N(C)CC3 (stereo partly specified) |  | inactive | inactive |  | inactive |  | inactive | inactive |  | inactive
Cc1ncsc1CCCl | inactive | inactive | inactive | inactive | inactive | inactive | inactive | inactive | inactive | inactive
CC(C)=CC1C(C(=O)OCN2C(=O)C3=C(CCCC3)C2=O)C1(C)C (stereo unspecified) | inactive | inactive | inactive | inactive | inactive | inactive | inactive | inactive | inactive | inactive
c1ccc2c(c1)sc1ccccc12 | inactive | inactive | inactive | inactive | inactive | inactive | inactive | inactive | inactive | inactive
CN1C[C@H](C(=O)N[C@]2(C)O[C@@]3(O)[C@@H]4CCCN4C(=O)[C@H](Cc4ccccc4)N3C2=O)C=C2c3cccc4[nH]cc(c34)C[C@H]21 | 1 µM (active) | 0.562 µM (active) | 3.16 µM (active) | 0.708 µM (active) | 3.55 µM (active) | 3.98 µM (active) | 1.58 µM (active) | 8.49 µM (active) | 13.5 µM (active) | 15.1 µM (active)
CC(C)(C)NCC(O)c1ccccc1Cl (stereo unspecified) |  |  |  |  | inactive |  | inactive | inactive |  | inactive
CCC(C)(C)c1ccc(O)cc1 | inactive | inactive | inactive |  | inactive | inactive | inactive | inactive | inactive | inactive
CNC(C)(C)Cc1ccccc1 | inactive | inactive | inactive | inactive | inactive | inactive | inactive |  | inactive | inactive
COC(=O)C(c1ccccc1)C1CCCCN1 (stereo unspecified) | inactive | inactive | inactive | inactive | inactive | inactive | inactive | inactive |  | inactive
O=P1(N(CCCl)CCCl)NCCCO1 (stereo unspecified) | inactive | inactive | inactive | inactive | inactive | inactive | inactive | inactive | inactive | inactive
NC(=O)c1cc([N+](=O)[O-])cc([N+](=O)[O-])c1 | inactive | inactive |  | inactive | inactive |  |  | inactive | inactive | inactive

SMILES | Potency [1] | Potency [2] | Potency [3] | Potency [4] | Potency [5] | Potency [6] | Potency [7] | Potency [8] | Potency [9] | Potency [10]
O=C1Nc2ccc(Cl)cc2C(c2ccccc2Cl)=NC1O (stereo unspecified) | inactive | inactive | inactive |  | inactive | inactive | inactive | inactive | inactive | inactive
C=CCN1C[C@H](C)N([C@H](c2ccc(C(=O)N(CC)CC)cc2)c2cccc(OC)c2)C[C@H]1C |  |  |  |  |  |  |  | inactive | inactive | inactive
Clc1ccc(C(c2ccc(Cl)cc2)C(Cl)(Cl)Cl)cc1 | inactive | inactive |  | inactive | inactive | inactive |  | inactive |  | inactive
O=C(N/N=C/c1ccc([N+](=O)[O-])o1)c1cc([N+](=O)[O-])cc([N+](=O)[O-])c1O | 0.1 µM (active) | 0.141 µM (active) | 0.316 µM (active) |  | 0.0178 µM (active) | 0.0631 µM (active) | 0.178 µM (active) |  |  | 
COc1ccc2c(c1OC)C(=O)O[C@H]2[C@@H]1c2cc3c(cc2CCN1C)OCO3 |  |  |  |  |  |  |  | inactive | inactive | inactive
C=C(C)[C@H]1CN[C@H](C(=O)O)[C@H]1CC(=O)O | inactive | inactive | inactive | inactive | inactive | inactive | inactive | inactive | inactive | inactive
Clc1cccc(SC2CCNCC2)n1 | inactive | inactive | inactive | inactive | inactive | inactive | inactive | inactive | inactive | inactive
CN1C(=O)CCS(=O)(=O)C1c1ccc(Cl)cc1 (stereo unspecified) | inactive | inactive | inactive | inactive | inactive | inactive | inactive | inactive | inactive | inactive
CCCC(C)(COC(N)=O)COC(N)=O | inactive | inactive | inactive | inactive | inactive | inactive | inactive | inactive | inactive | inactive
O=C1c2ccccc2C(=O)c2ccccc21 | inactive | inactive |  | inactive | inactive | inactive |  | inactive | inactive | inactive
CCC1(c2ccccc2)C(=O)N(COC)C(=O)N(COC)C1=O | inactive | inactive | inactive | inactive | inactive | inactive | inactive | inactive | inactive | inactive
CC(C)(C)NCC(O)c1cc(Cl)c(N)c(C(F)(F)F)c1 (stereo unspecified) | 7.94 µM (active) | 5.62 µM (active) | 7.08 µM (active) |  | 10 µM (active) | 10 µM (active) | 4.47 µM (active) | inactive |  | inactive
O=C1c2ccccc2C(=O)C1C(=O)C(c1ccccc1)c1ccccc1 | inactive |  | inactive | inactive | inactive | inactive | inactive | inactive | inactive | 
COC1CC(=C(c2cccs2)c2cccs2)C[N+](C)(C)C1 (stereo unspecified) | 12.6 µM (active) | 15.8 µM (active) | 8.91 µM (active) |  |  | 6.31 µM (active) | 5.01 µM (active) |  |  | 
COP(=S)(OC)Oc1ccc(S(=O)(=O)N(C)C)cc1 | inactive | inactive | inactive | inactive | inactive | inactive | inactive | inactive | inactive | inactive
NCCc1ccc(O)cc1 | inactive | inactive | inactive | inactive | inactive | inactive | inactive | inactive | inactive | inactive
